The source of these data is PubChem BioAssay (Tox21).

Each structure is given as a SMILES string. Records with an inconclusive call do not appear. Where a call stands in place of a potency, no number is given. Calls of active or inactive are those of the source. The call rests on the fitted dose curve; in most records, active means well fitted cell-killing curve with a large enough effect in the repeat runs; inconclusive means weak or mixed curves; inactive means flat fitted curve, though single readings scatter.

A short description of this assay: qHTS assay to identify small molecule antagonists of the estrogen receptor beta (ER-beta) signaling pathway - cell viability counter screen (AID 1259382). Further: nearly all actives have a fitted effect of over 55% in size. The following applies: ER-beta-UAS-bla HEK293T viability, CellTiter-Glo luminescence, 16 h; series mostly up to 92.4 µM. From the text:
U.S. Tox21 Program National Center for Advancing Translational Sciences [NCATS] NIH Chemical Genomics Center [NCGC] U.S. Environmental Protection Agency [EPA] National Institutes of Environmental Health Sciences [NIEHS] National Toxicology Program [NTP] U.S. Food and Drug Administration [FDA] Tox21 Assay Overview: Estrogen receptor (ER), a nuclear hormone receptor, plays an important role in development, metabolic homeostasis and reproduction. Two subtypes of ER, ER-alpha and ER-beta, have similar expression patterns with some uniqueness in both types. Endocrine disrupting chemicals (EDCs) and their interactions with steroid hormone receptors like ER causes disruption of normal endocrine function. To identify the compounds that inhibit ER signaling, an ER-beta-UAS-bla GripTite cell line (Life Technologies, Madison, WI, USA) containing a beta-lactamase reporter gene under the control of an UAS response element was used to screen Tox21 10K compound library. The cytotoxicity of the Tox21 compound library against the ER-beta-bla cell line was tested in parallel by measuring the cell viability using CellTiter-Glo assay in the same wells.
Tox21 Assay Protocol Summary: ER-beta-UAS-bla HEK293T cells were dispensed at 2,000 cells/4 uL of assay medium containing 2% charcoal stripped FBS per well into black wall/clear-bottom 1536-well plates using a Multidrop Combi (ThermoFisher Scientific, Waltham, MA) dispenser. After the assay plates were incubated at a 37C and 5% CO2 for 6 hr, 23 nL of compounds dissolved in DMSO, positive controls or DMSO only was transferred to the assay plate by a Pintool station (Kalypsys, San Diego, CA), followed by addition of 1 uL (1nM as final concentration) of 17-beta-estradiol (E2) in assay medium using a Flying Reagent Dispenser (FRD, Aurora Discovery, San Diego, CA). The plates were incubated at 37C and 5% CO2 for 16 hr. Then 1 uL of LiveBLAzer B/G FRET substrate was added using a Flying Reagent Dispenser, the plates were incubated at room temperature for 2 hours, and fluorescence intensity was measured by an Envision plate reader (PerkinElmer, Shelton, CT). For cell viability readout that measures cytotoxicity, 4 uL/well of CellTiter-Glo reagent was added into the assay plates using a FRD. After 30 min incubation at room temperature, the luminescence intensity in the plates was measured using a ViewLux (PerkinElmer) plate reader.
A general note: In qHTS, concentration-response curves come from the screen itself.
For the molecule `Fc1ccccc1-c1ccccc1`, the Potency result was “inactive”.
As for `O=S(=O)(O)c1ccccc1O`, the entry is “inactive”.
`C#CC(O)CCCCC` (stereo not given): the Potency result was “inactive”.
The entry for `CSc1nc(NC2CC2)nc(NC(C)(C)C)n1` is “inactive”.
As for `C/C=C1\C(=O)C[C@H]2[C@@H]3CCC4=CC(=O)CC[C@]4(C)[C@H]3CC[C@]12C`, the entry is “inactive”; as for `CSc1ccc(C=O)cc1`, “inactive”; as for `CCC(C)(C)C1CCC(OC)CC1` (stereo not given), “inactive”.
As for `CC(O)CN(CCCN(C)C)CCCN(C)C` (stereo not given), the Potency entry is “inactive”.
Turning to `CC(=O)NC(Cc1ccccc1)C(=O)O` (stereo not given), the Potency result was “inactive”.
As for `CCCCCCC(=O)OCC`, the entry is “inactive”.
The entry for `Cn1cnc2c(=O)[nH]c(N)nc21` is “inactive”; for `C=CC(=O)OCCCCCC` it is “inactive”.
For the molecule `COc1cccc(OC)c1`, the Potency entry was “inactive”.
The entry for `NS(=O)(=O)c1cc2c(cc1C(F)(F)F)NC(Cc1ccccc1)NS2(=O)=O` (stereo not given) is “inactive”; for `c1ccc(SCCSc2ccccc2)cc1` it is “inactive”.
The entry for `CCCCNc1ccccc1` is “inactive”.
As for `N#CC1(O)CCCCC1`, the entry is “inactive”; as for `CCCCCCCCCCCCCCCCCC(=O)OCCCCCCCCCCCCCC(C)C`, “inactive”; as for `CCC(C)OC(=O)N1CCCCC1CCO` (stereo not given), “inactive”.
Turning to `CCC(=O)Nc1cccc(N)c1`, the Potency result is “inactive”.
Regarding `CC(=O)c1ccc(C)cc1`, the Potency result is “inactive”.
As for `C=C[Si](OC)(OC)OC`, the entry is “inactive”.
In the case of `OCC(O)[C@@H](O)[C@H](O)[C@H](O)CO[C@H]1O[C@H](CO)[C@@H](O)[C@H](O)[C@H]1O` (stereo not given in full), the Potency result was “inactive”.
The entry for `CCn1c(=O)c2c(nc(/C=C/c3ccc(OC)c(OC)c3)n2C)n(CC)c1=O` is “inactive”.
Turning to `Cc1nc(-c2ccc(OCC(C)C)c(C#N)c2)sc1C(=O)O`, the Potency entry was “inactive”.
For `Nc1ncnc2c1ncn2Cc1c(F)cccc1Cl`, the Potency result was “inactive”.
As for `CCCCCCCCCCCl`, the entry is “inactive”.
In the case of `Nc1cc(N)cc(C(=O)O)c1`, the Potency entry is “inactive”.
As for `CCCCCCCCCCCCCCC`, the entry is “inactive”.
The entry for `c1ccc2cnncc2c1` is “inactive”; for `O=C(O)c1ccccc1S` it is “inactive”.
For `CC/C=C\C#N`, the Potency result is “inactive”.
Take `O=C1CC2(CCCC2)CC(=O)N1`: the Potency entry is “inactive”.
In the case of `CC(C)CCCC(C)CCCC(C)CCCCC(C)CCCC(C)CCCC(C)C` (stereo not given), the Potency entry was “inactive”.
As to `O=[N+]([O-])c1ccc(Oc2ccc([N+](=O)[O-])cc2)cc1`, the Potency entry was “inactive”.
The entry for `NS(=O)(=O)c1cc2c(cc1Cl)NC(CSCc1ccccc1)=NS2(=O)=O` is “inactive”.
As for `CC1(C)OC(=O)Nc2ccc(Br)cc21`, the entry is “inactive”; as for `CC(C)(C)CC(C)(C)N`, “inactive”; as for `CCCC(C)CO` (stereo not given), “inactive”.
Consider `CCCC=O`, for which the Potency result is “inactive”.
